This note sets out measurements from PubChem BioAssay (NCI).

Holding throughout (test): NCI-60 one-dose screen, 48 h (100 = growth as untreated, 0 = no growth, -100 = all killed)
Holding throughout (details): 10 µM unless noted

Assay [1] has as its system HCT-15 colon.
Assay [2] relates to HT29 colon.
The subject of assay [3] is SNB-75 CNS.
Assay [4] deals with SNB-19 CNS.
Assay [5] has as its system U251 CNS.
The test system of assay [6] is PC-3 prostate.
Assay [7] has as its system SK-MEL-5 melanoma.
The subject of assay [8] is UACC-62 melanoma.
Assay [9] has as its system LOX IMVI melanoma.
In assay [10] the test system is SK-MEL-28 melanoma.

This is part of a sample that, as a whole, favours compounds with a hit. Of some 83,000 tested, about 20% had one in any assay.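 48-hour exposure, single concentration, 96-well plates; percent growth endpoint where 0 means no net growth. Active: below 10.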 A number with no mark means an inactive call. Calls of active or inactive are those of the source.

As to `COC(=O)c1c(C(=O)OC)c2ccc3c4ncccc4ccc3n2c1C(=O)c1ccc(C)cc1`, the growth is 91.1% in [1]; 95.1% in [2]; 95.2% in [3]; 98.1% in [4]; 98.9% in [5]; 86.6% in assay [6]. In addition, the growth in assay [7] was 83.7%; in [8] it was 84.8%; in assay [9] it was 88%; in assay [10], 95.1%.
Regarding `CCn1c2ccccc2c2cc(C(O)c3cccc4ncccc34)ccc21` (stereo not given), the growth was 11.6% in assay [1]; 8.32% (active) in [2]; 31.1% in [3]; 36.4% in assay [4]; 19.2% in assay [5]; 13.4% in [6]. For the same compound, the growth in assay [7] was -4.22% (active); in assay [8], 16%; in assay [9], -8.41% (active); in [10], 61.5%.
Take `N#C/C(=C/C=C/c1ccccc1)S(=O)c1ccccc1` (stereo not given): the growth in [1] was -9.4% (active); in [2], -6% (active); in [3] it was 20.8%; in assay [4] it was -5.13% (active); in [5], -81.5% (active); in [6], -34.1% (active). In addition, the growth in assay [7] is -84.7% (active); in assay [8], -57% (active); in [9] it was -80.7% (active); in assay [10], -67.9% (active).
Consider `COc1cc(-c2c(-c3ccccc3)c[nH]c2C(=O)NCCCO)c(OC)c2c1OCO2`, for which the growth was 107% in assay [1]; 106% in assay [2]; 92.9% in assay [3]; 97.5% in assay [4]; 104% in [5]; 99.1% in assay [6]. Further, the growth in assay [7] was 99.1%; in assay [8] it was 93.7%; in [9], 99.5%; in assay [10] it was 107%.
Consider `COc1ccc(-c2ccc(-c3ccc(C(=N)N)nc3)s2)cc1`, for which the growth in assay [1] is -77% (active); in assay [2], -43.1% (active); in [3], 116%; in assay [4], 4.32% (active); in [5], -51.9% (active); in assay [6], -37.4% (active). Moreover, the growth in assay [7] is 70.8%; in assay [8], -94.2% (active); in [9], -89% (active); in assay [10], 93.8%.
Consider `Brc1ccc(-c2nn(-c3ccccc3)cc2-c2nn[nH]n2)s1`, for which the growth in [1] was 96.2%; in assay [2], 117%; in assay [3] it was 92.7%; in assay [4], 87.3%; in assay [5], 87.8%; in [6] it was 93.7%. For the same compound, the growth in assay [7] was 90%; in assay [8], 85.1%; in assay [9], 90.9%; in [10], 96.2%.
For the compound `COc1ccc(C(=O)C2OC3=C(C(=O)CC(C)(C)C3)C2c2cccc(Oc3ccccc3)c2)cc1` (stereo not given), the growth in assay [1] was 89.3%; in assay [2], 91.1%; in assay [3] it was 86.9%; in assay [4] it was 92.8%; in [5] it was 88.9%; in [6], 81.3%. The growth was 90.7% in assay [7], 72.6% in assay [8], 92.3% in [9] and 103% in assay [10].
Consider `C=CCn1c(SCC(=O)Nc2ccc(C(=O)/C=C/c3ccc(Cl)cc3)cc2)nnc1-c1ccc(Cl)c(Cl)c1`, for which the growth in assay [1] is 78.8%; in assay [2] it was 71.6%; in [3], 73.9%; in assay [4], 85.3%; in [5], 81%; in [6], 51.8%. Also, the growth is 82.3% in [7], 62.4% in assay [8], 72.2% in assay [9] and 101% in [10].
For the compound `N=C(N)c1ccc(-c2ccc(-c3ccccc3)s2)nc1`, the growth was 44.9% in [1]; 26.7% in [2]; 88.4% in assay [3]; 87.5% in assay [4]; 41.1% in [5]; 80.5% in assay [6]. Further, the growth is 87.5% in [7], 91.6% in assay [8], 51.3% in assay [9] and 109% in assay [10].
Consider `O=C1/C(=C/c2cccc([N+](=O)[O-])c2)COc2ccc(O)c(O)c21`, for which the growth was -3.34% (active) in assay [1]; -12% (active) in [2]; 7.32% (active) in [3]; -47.3% (active) in [4]; -89% (active) in assay [5]; -38.9% (active) in assay [6]. Also, the growth is 16.7% in assay [7], -83.3% (active) in assay [8], -93.6% (active) in assay [9] and -48.3% (active) in [10].
`CCCS(=O)(=O)Nc1cccc(Nc2ncnc3cc(NC(=O)CCl)ccc23)c1Cl`: the growth in assay [1] was -26.7% (active); in assay [2] it was -63.4% (active); in [3], -93.3% (active); in assay [4] it was 0.0363% (active); in assay [5] it was -93.3% (active); in assay [6] it was -25.7% (active). Besides, the growth in assay [7] was -85.3% (active); in assay [8], -66.2% (active); in assay [9], -83.9% (active); in [10] it was -22.8% (active).
Consider `C=CC(=O)Nc1ccc2ncnc(Nc3cccc(NS(=O)(=O)CCC)c3Cl)c2c1`, for which the growth is 67.9% in assay [1]; 7.98% (active) in assay [2]; 8.28% (active) in [3]; 49% in [4]; 52.5% in assay [5]; 68% in assay [6]. Further, the growth in assay [7] was 52.4%; in assay [8], 6.45% (active); in assay [9], 40.7%; in assay [10] it was 15%.
